3CLpro inhibitor – SARS-CoV 3CLpro protease inhibition; hit rate 0.14% among 290,000; inhibition, % at 6 µM; P0C6X7; recombinant SARS-CoV 3CLpro, quenched FRET peptide cleavage; in the data active = inhibition above about 12%
BoNT-A LC inh2 – inhibitors of Botulinum neurotoxin A light chain protease | inhibition, % at 10 µM | multiplex microsphere protease substrate cleavage, flow cytometry | hit rate 0.17% among 360,000; note: plate controls were buffer without enzyme for full effect and enzyme alone for no effect
BoNT-F LC inh – blocks Botulinum neurotoxin F light chain protease | Multiplex microsphere protease cleavage assay, flow cytometry | inhibition, % at 10 µM | hit rate 0.22% among 360,000 | AID 588497; in the data active = inhibition above about 35%, passing the limit was not always enough; inconclusive = no clear call, values can overlap the other calls; note: plate controls were buffer without enzyme for full effect and enzyme alone for no effect
Bead autofluor – flagged as autofluorescent in microsphere protease counterscreen; fluorescence intensity (test concentration not listed); hit rate 3.1% among 360,000; compound autofluorescence counterscreen, microsphere flow cytometry; hits give high values; AID 624483; in the data active = fluorescence intensity above about 16000; inconclusive = no clear call, values can overlap the other calls
Anthrax LF prot – blocks Bacillus anthracis lethal factor protease; inhibition, % at 10 µM; P15917; hit rate 0.12% among 360,000; multiplex microsphere protease cleavage assay, LF; note: plate controls were buffer without enzyme for full effect and enzyme alone for no effect
Target sequence (P15917 whole entry, looked up): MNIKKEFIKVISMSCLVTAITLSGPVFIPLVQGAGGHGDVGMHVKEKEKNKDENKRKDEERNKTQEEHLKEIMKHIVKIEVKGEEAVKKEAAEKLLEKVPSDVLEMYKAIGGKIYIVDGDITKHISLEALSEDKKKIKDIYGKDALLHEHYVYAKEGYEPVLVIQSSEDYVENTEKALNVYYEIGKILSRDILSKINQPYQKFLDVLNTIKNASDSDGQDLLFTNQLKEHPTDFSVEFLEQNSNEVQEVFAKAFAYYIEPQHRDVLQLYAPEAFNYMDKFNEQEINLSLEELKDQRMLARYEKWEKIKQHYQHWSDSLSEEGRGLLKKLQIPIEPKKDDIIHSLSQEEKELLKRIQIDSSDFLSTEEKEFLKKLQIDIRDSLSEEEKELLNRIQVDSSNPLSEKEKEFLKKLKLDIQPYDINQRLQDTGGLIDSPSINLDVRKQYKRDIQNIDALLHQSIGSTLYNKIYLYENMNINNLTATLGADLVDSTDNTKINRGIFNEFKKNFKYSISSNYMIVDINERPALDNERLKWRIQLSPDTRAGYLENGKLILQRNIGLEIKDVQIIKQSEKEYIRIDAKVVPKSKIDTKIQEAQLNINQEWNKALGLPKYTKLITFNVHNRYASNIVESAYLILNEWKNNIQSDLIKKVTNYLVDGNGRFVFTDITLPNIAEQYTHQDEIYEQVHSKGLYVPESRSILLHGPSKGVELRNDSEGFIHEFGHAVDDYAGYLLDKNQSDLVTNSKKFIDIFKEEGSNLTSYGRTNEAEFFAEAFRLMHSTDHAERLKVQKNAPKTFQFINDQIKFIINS
BJeLR viability – BJeLR cell viability loss; BJeLR (HRASV12) viability, CellTiter-Glo ATP luminescence, 48 h; inhibition, % (no concentration beside the values); hit rate 0.17% among 300,000; in the data active = inhibition above about 50%; inconclusive = no clear call, values can overlap the other calls
* hit, by the source's call; ? = inconclusive; . = not tested or not shown. This is a sample that favours compounds with a hit; in the whole collection about 3.6% have one here. Cut-off read from the data, not from the text of the source, unless noted: active = inhibition above about 30%; inconclusive = no clear call, values can overlap the other calls; inactive = below that.

SMILES	3CLpro inhibitor	BoNT-A LC inh2	BoNT-F LC inh	Bead autofluor	Anthrax LF prot	BJeLR viability
CCOC(=O)c1c(-c2ccccc2)nc2ccc(C)cn12	2	?	0	19967*	2	3
O=C(CCc1ccc(S(=O)(=O)N2CCOCC2)cc1)Nc1ccccc1F	.	0	-3	3432	9	.
C=CCOC(=O)COc1ccc2c(C)c(CC)c(=O)oc2c1	-6	-1	-3	23645*	-1	6
O=C(O)CSc1nnc(-c2ccc(S(=O)(=O)N3CCCC3)cc2)n1Cc1ccco1	-1	0	-3	11292	0	.
COc1ccc(N2CCCn3c2nc2c3c(=O)n(Cc3ccc(F)cc3)c(=O)n2C)c(OC)c1	.	0	2	10072	-6	.
COc1ccc(CCNC(=O)COC(=O)c2cncc(Br)c2)cc1OC	.	3	7	3855	-9	.
CCOC(=O)N1CCN(C(=O)CCc2ccc(S(=O)(=O)NCCc3ccccc3)cc2)CC1	1	2	5	22791*	-5	3
CCOc1ccc2nc(SCC(=O)NCc3ccco3)sc2c1	3	3	4	21294*	0	4
COc1cc(C=C2NC(=O)NC2=O)ccc1O	.	0	3	3587	-6	.
CCOc1ccc(N=C(NC#N)SCC(=O)NC2CC2)cc1	-4	?	-1	23167*	-2	-2
CCn1c(COc2ccc3c(c2)CCCC3)nnc1SCC(=O)Nc1nccs1	-1	0	1	20125*	-2	5
Cc1cc(C(C)(C)C)oc1C(=O)N(CC(=O)NC1CCCC1)Cc1ccccc1Cl	-8	-2	-4	10899	-4	-5
CCOC(=O)c1c(NC(=O)CSc2nc3ccccc3o2)sc(C)c1C	3	?	5	19163*	-4	-11
COc1ccc(C(NC(=O)C2CCCCC2)c2c(O)ccc3ccccc23)cc1 (stereo not given)	0	-3	-13	2097	0	1
Cc1ccccc1-c1nc(CS(=O)CC(=O)NCCN2CCN(Cc3ccccc3)CC2)c(C)o1 (stereo not given)	0	?	0	21943*	-4	2
COC(=O)c1[nH]c2cc(OC)ccc2c1NC(=O)CCN1CCN(c2ccccc2)CC1	-2	0	1	23523*	-2	1
Cc1ccc(CSc2ncnc3c2cnn3Cc2ccccc2)cc1C	-4	3	5	21383*	-5	-5
O/N=C(/c1ccccc1)c1cc2cc(Br)cc(Br)c2o1	0	0	10	3708	30*	-1
C=CC(=O)N=c1sc2ccccc2n1-c1ccccc1	5	0	-7	4086	6	-2
COCC(C)NC(=O)c1cc2c(ccc3ccccc32)oc1=O (stereo not given)	0	0	4	3156	9	5
C=COCCn1c(C)c(C(=O)OCC)c2cc(O)ccc21	2	?	0	21557*	-2	1
CN1/C(=C/C2CC(=O)N(c3cccc4ccccc34)C2=O)C(C)(C)c2ccccc21 (stereo not given)	6	16	16	20679*	-12	-12
CCOC(=O)C1CCCN(Cc2ccc3c(c2)OCO3)C1 (stereo not given)	-1	0	-4	16327*	-1	-12
O=c1[nH]c2cc3c(cc2cc1C(c1nnnn1C1CCCCC1)N1CCSCC1)OCCO3 (stereo not given)	2	3	0	22680*	6	.
CCCCNC(=O)c1cc2c(=O)n3cccc(C)c3nc2n(Cc2ccncc2)c1=N	-9	-4	-4	24016*	0	7
SMILES	3CLpro inhibitor	BoNT-A LC inh2	BoNT-F LC inh	Bead autofluor	Anthrax LF prot	BJeLR viability
COc1ccc(C(=O)Nc2ccc(-c3cn4ccsc4n3)cc2)cc1S(=O)(=O)N1CCOCC1	-5	?	4	20320*	-10	-3
NC(=O)CC(NC(=O)c1cccc(Br)c1)c1ccc(NC2CCCCCCCCCCC2)c([N+](=O)[O-])c1 (stereo not given)	7	0	-2	3619	-5	11
Cc1cccc(C)c1NC(=S)N/N=C/c1ccc(OCCC(C)C)cc1	0	-4	-6	20711*	-1	-1
CN(C)S(=O)(=O)c1ccc(C(=O)OCC(=O)Nc2ccccc2OC(F)F)cc1	1	-2	-4	23884*	-2	1
Cn1c(O)c(/C=N/c2ncccn2)c(=O)n(C)c1=O	3	2	4	21865*	4	10
Cc1ccc2c(Cl)c(C(=O)NC3CC3)sc2c1	-1	1	7	5128	-1	.
CC(C)Nc1nc(NC(C)C)nc(NS(=O)(=O)c2ccc(N)cc2)n1	0	2	17	?	4	-3

Screening results (PubChem BioAssay)
